Mtb BioA inh – BioA (M. tuberculosis) enzyme inhibition. purified M. tuberculosis BioA enzyme, plate reader. inhibition, % at 9.99 µM. 360,000 compounds, 0.096% hits; in the data active means inhibition above about 40%
Y pestis TopoI – inhibitors of Yersinia pestis topoisomerase I; Y. pestis Topo-I cleavage product accumulation, plate reader; activity, % at 10 µM; 360,000 compounds, 0.064% hits; in the data active means activity above about 50%, passing the limit was not always enough
BJeLR lethal – BJeLR cell viability loss; 300,000 compounds, 0.17% hits; inhibition, % (concentration not given with the values); BJeLR (HRASV12) viability, CellTiter-Glo ATP luminescence, 48 h; in the data active means inhibition above about 50%
SARS 3CLpro inh – SARS-CoV 3CLpro protease inhibition; recombinant SARS-CoV 3CLpro, quenched FRET peptide cleavage; inhibition, % at 6 µM; 290,000 compounds, 0.14% hits; in the data active means inhibition above about 12%
MazEF act – MazEF (E. coli) toxin RNase activation; activation, % at 20 µM; 350,000 compounds, 0.32% hits; P0AE70; AID 504720; FAM/BHQ RNA-DNA oligo cleavage fluorescence, 5 h; in the data active means activation above about 50%
Target sequence (P0AE70 whole entry, looked up): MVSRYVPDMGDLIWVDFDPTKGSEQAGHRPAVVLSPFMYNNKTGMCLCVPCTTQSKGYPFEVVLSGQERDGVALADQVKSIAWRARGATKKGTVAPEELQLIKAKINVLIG
PfHsp40 rescue – restores yeast growth despite PfHsp40 toxicity. S. cerevisiae expressing PfHsp40, growth rescue, ATP luminescence. growth rescue, % at 12.5 µM. 340,000 compounds, 0.68% hits. AID 504582; in the data active means growth rescue above about 28%, passing the limit was not always enough;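 further: yeast W303a lacking pdr1 and pdr3 grown in galactose medium; growth measured after three days at 30 °C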
* = called active by the depositor. Compounds with a hit are over-represented: about 1.1% of the library has one in this group of screens.

Results for O=c1cc(C(F)(F)F)c2cc3c4c(c2o1)CCCN4CCC3 ?
Y pestis TopoI: -5; BJeLR lethal: 4; SARS 3CLpro inh: -7; MazEF act: inactive; PfHsp40 rescue: 0

How did CCNC(=S)Nc1ccc(C)c(S(=O)(=O)Nc2ccccc2OC)c1 do in these assays?
Y pestis TopoI: 5; BJeLR lethal: 8; SARS 3CLpro inh: -1; MazEF act: -2; PfHsp40 rescue: 106*

How did CSc1nc(C)c(C(=O)Nc2ccccc2)c(-c2ccco2)c1C#N do in these assays?
Y pestis TopoI: 14; BJeLR lethal: 12; SARS 3CLpro inh: 4; MazEF act: 2; PfHsp40 rescue: 2

Results for c1ccc(-c2csc(Nc3cccnc3)n2)nc1 ?
Mtb BioA inh: 1; Y pestis TopoI: 6; BJeLR lethal: -2; SARS 3CLpro inh: 3; MazEF act: -5; PfHsp40 rescue: 0

How did O=C(C[C@@H]1CC[C@@H](NC(=O)C2CCC2)[C@@H](CO)O1)NCCCN1CCOCC1 do in these assays?
Mtb BioA inh: 1

Results for CCCOC(=O)CC1C(=O)NCCN1Cc1cc(OC)cc(OC)c1 (stereo not drawn) ?
Y pestis TopoI: -6; BJeLR lethal: -11; SARS 3CLpro inh: 4; MazEF act: 3; PfHsp40 rescue: 40*

How did CCNC(=O)C[C@@H]1CC[C@H]2[C@@H](COc3ccc(NC(=O)C4CCCCC4)cc3C(=O)N2C)O1 do in these assays?
Mtb BioA inh: -1

What do the screens show for `CCN1/C(=C/C(C)=C/c2sc3ccccc3[n+]2CC)Sc2ccccc21`?
Mtb BioA inh: 29; Y pestis TopoI: -50; BJeLR lethal: 63*; SARS 3CLpro inh: -1; MazEF act: -49; PfHsp40 rescue: 1

How did c1ccc(-c2nc(NCc3cccnc3)c3oc4ccccc4c3n2)cc1 do in these assays?
Mtb BioA inh: 4; Y pestis TopoI: 8; BJeLR lethal: 0; SARS 3CLpro inh: -2; MazEF act: 0; PfHsp40 rescue: 48*

What do the screens show for `C[C@H](CO)N1C[C@H](C)[C@H](CN(C)CC2CC2)Oc2cc(/C=C/c3ccccc3)ccc2S1(=O)=O`?
Mtb BioA inh: -1

Results for CCOC(=O)C(C(=O)OCC)c1cc(Br)c2noc3c2c1C(=O)c1ccccc1-3 ?
Y pestis TopoI: -5; BJeLR lethal: 18; SARS 3CLpro inh: -3; MazEF act: 178*; PfHsp40 rescue: -1

How did Cc1cc(C)c(OCC(=O)Nc2nc(-c3ccccn3)cs2)c(C)c1 do in these assays?
Mtb BioA inh: -1; Y pestis TopoI: -9; BJeLR lethal: -8; SARS 3CLpro inh: 0; MazEF act: -2; PfHsp40 rescue: 313*

How did Cn1c(CNc2ccc(Cl)cc2)nnc1SCC#N do in these assays?
Y pestis TopoI: -2; BJeLR lethal: -3; SARS 3CLpro inh: 4; MazEF act: 6; PfHsp40 rescue: -1

What do the screens show for `Oc1cccc(C(Nc2nccs2)c2ccc3cccnc3c2O)c1` (stereo not drawn)?
Y pestis TopoI: 5; BJeLR lethal: 36; SARS 3CLpro inh: 4; MazEF act: 3; PfHsp40 rescue: 215*

How did O=C(CN1CCN(c2ccccn2)CC1)Nc1ccccc1 do in these assays?
Mtb BioA inh: 0; Y pestis TopoI: -5; BJeLR lethal: 3; SARS 3CLpro inh: 6; MazEF act: 10; PfHsp40 rescue: 26*

What do the screens show for `COCC(=O)Nc1ccc2c(c1)OC[C@H](C)N(Cc1cccc(F)c1)C[C@H](C)[C@H](OC)CN(C)C2=O`?
Mtb BioA inh: 1

How did Cc1nc2ccc(NC(=O)Cc3ccc4c(c3)OCCO4)cc2s1 do in these assays?
Y pestis TopoI: -8; BJeLR lethal: 1; SARS 3CLpro inh: 0; MazEF act: 6; PfHsp40 rescue: 769*

Results for COc1ccc(NC(=O)c2ccc(N(C)S(C)(=O)=O)cc2)cc1OC ?
Mtb BioA inh: 17; Y pestis TopoI: 0; BJeLR lethal: 1; SARS 3CLpro inh: 0; MazEF act: 0; PfHsp40 rescue: 1

What do the screens show for `CSc1ccc(CN(C)C(=O)c2cc(=O)c3ccccc3o2)cc1`?
Mtb BioA inh: 1; Y pestis TopoI: 28; BJeLR lethal: 1; SARS 3CLpro inh: -5; MazEF act: 2; PfHsp40 rescue: 0
